Inhibition data for 104 compounds are collected here from PubChem BioAssay AID1259343 (VanderVen Lab, College of Veterinary Medicine, Cornell …, 2017).

Out of some 6,200 compounds screened, about 2,900 (47%) were called active. So high a share suggests a set chosen from earlier hits. The list shows a part of the results. A number with no mark means an inactive call. Rule as the data show it: active = inhibition above about 50%; inactive = the rest.

The assay is described as follows: Mycobacterium tuberculosis growth inhibition, primary screen (AID 1259343). As to conditions: inhibition: at 10 µM, stronger effect = higher value; outcome: 10 uM.
For `Cc1cccc(OCCCn2c(=O)oc3ccc(C)cc32)c1`, the inhibition was 79.4% (active).

As to `Cc1cc(=O)[nH]c(SCc2cc(-c3ccco3)on2)c1C#N`, the inhibition was 20.5%.

Turning to `Cc1cc(NC(=O)c2csc(-c3ccc(Cl)cc3)n2)n[nH]1`, the inhibition is 74.4% (active).

As to `CN(C(=O)CN1CCC(c2cc3ccccc3[nH]2)CC1)C1CC1`, the inhibition was -6.34%.

Consider `CN(C)C(CNC(=O)c1ccc(C(F)(F)F)cc1)c1c(F)cccc1Cl` (centres undefined), for which the inhibition is 8.7%.

`CCCCN(CCCC)CCCCSc1ccc(O)cc1`: the inhibition was 74.1% (active).

Consider `c1ccc(-c2nc3c(ccc4ccccc43)[nH]2)cc1`, for which the inhibition is 89.8% (active).

For `COc1c(Cl)cc(NC(=O)C2CC(=O)N(C)C2)cc1Cl` (centres undefined), the inhibition is 43.6%.

For the compound `Cc1cc(=O)[nH]c(-n2nc(-c3cccs3)cc2NC(=O)c2ccc(Br)o2)n1`, the inhibition was 97.5% (active).

Regarding `CC1=NN(c2ccc(C(=O)N(C)Cc3ccccc3O)cc2)CC1`, the inhibition was 23.1%.

Consider `COCC(C)NC(=O)c1cccc(Oc2cccc(C(F)(F)F)c2)c1` (centres undefined), for which the inhibition is 38.2%.

For the compound `O=C(CCC(=O)c1ccc(-c2ccccc2)cc1)NC1=NCCS1`, the inhibition was 33.8%.

On to `Cc1ccc(Cl)cc1Nc1ncccc1C(=O)N[C@H]1C[C@H]2CC[C@@H]1C2`, for which the inhibition is 9.89%.

For the compound `O=C(Nc1ccc(SCc2cccnc2)cc1)C1=COCCO1`, the inhibition was 61% (active).

Take `CC(=O)N=c1c(Nc2ccc(Cl)cc2)nc(=O)[nH]n1C`: the inhibition is 85.5% (active).

Turning to `O=C(CSc1ncnc2c1nnn2Cc1ccc(F)cc1)N1CCCCCC1`, the inhibition was -40.9%.

In the case of `Cc1nc(-n2nc(-c3cccs3)cc2NC(=O)c2ccc(F)cc2)[nH]c(=O)c1C`, the inhibition is 99.3% (active).

`Cc1cc(C(F)(F)F)c2c(n1)sc1c(O)cc(=O)[nH]c12`: the inhibition was 27.2%.

On to `CCN(CC)c1ccc(N2C(=O)CNC2=S)cc1`, for which the inhibition is 54.3% (active).

Regarding `Cc1cc(S(=O)(=O)Nc2ccc(F)c(Cl)c2)c(C)s1`, the inhibition is 30.5%.

As to `CN(Cc1cccc(-n2cccn2)c1)Cc1nc(Cc2ccccc2Cl)no1`, the inhibition entry was “inactive”.

Take `Cc1oc(-c2ccccc2)nc1C(=O)NCC1CCCCC1`: the inhibition was 16.3%.

In the case of `Cc1ccccc1C1CC(N(C(=O)c2ccc(Br)cc2)C2CC2)C1` (centres undefined), the inhibition is 82.4% (active).

For the compound `COc1ccc(-c2nc(C=CC(=O)N3CCCC4CCCCC43)cs2)cc1` (centres undefined), the inhibition is 62.1% (active).

`c1ccc(-c2ccc(C(c3ccccc3)n3ccnc3)cc2)cc1` (centres undefined): the inhibition was 79.7% (active).

In the case of `Cc1ccc(OCc2cc(C(=O)N(C)Cc3csc(-c4ccccc4)n3)no2)cn1`, the inhibition was 73% (active).

Consider `CN(Cc1ccccc1)c1cccc(-n2ccnc2)n1`, for which the inhibition is 3.53%.

Take `CC(C)Oc1ccc(C(=O)Nc2ccc3c(c2)oc(=O)n3C)cn1`: the inhibition was 92.7% (active).

As to `CN(Cc1ccc2c(c1)OCO2)c1ccc(C(=O)NC2CC2)cn1`, the inhibition is 12.6%.

Take `O=C(Cc1ccc2c(c1)CCC2)NCCc1ccc2c(c1)OCCO2`: the inhibition was 37.8%.

For `COc1ccc(-c2noc(COc3cccc4c3OCCO4)n2)cc1`, the inhibition was 51.6% (active).

For `CCn1c(=S)[nH]c2sc3c(c2c1=O)CCCC3`, the inhibition is 38.1%.

For the compound `CCOC(=O)CC(=O)CSc1nc(-c2cccc(C)c2)ns1`, the inhibition is 82.2% (active).

Take `CC(=NN=C1NC(=O)CS1)c1cc2ccccc2oc1=O`: the inhibition was 91.1% (active).

`Cc1ccccc1Cn1nc(-c2cccs2)ccc1=O`: the inhibition is 89.9% (active).

Take `N#CC(=CC(Br)=Cc1ccccc1)c1nc(-c2ccccc2)cs1`: the inhibition is 82.4% (active).

Take `Nc1ccn(-c2ccc(Cl)c(Cl)c2)n1`: the inhibition was 96.1% (active).

Turning to `COC(=O)c1ccc(CNC(=O)c2ccc3c(c2)OCO3)cc1`, the inhibition was 55.5% (active).

`Cc1ccccc1-c1cnnc(NCCCn2ccc3ccccc32)n1`: the inhibition is 32.6%.

As for `Oc1ccc2oc3c(c2c1)CCCC3`, the inhibition is 44.4%.

Regarding `CC1Cc2cc(S(N)(=O)=O)ccc2N1CCCc1ccccc1` (centres undefined), the inhibition is -10.1%.

As to `CC(NS(=O)(=O)c1ccc(Cl)c(C(F)(F)F)c1)C1CC2CCC1C2` (centres undefined), the inhibition result was “inactive”.

Regarding `O=C(c1ccc2c(c1)CCO2)N1CCOC(c2ccc(Cl)c(Cl)c2)C1` (centres undefined), the inhibition is 7.26%.

Turning to `O=C(Nc1ccccc1OCCCc1ccccc1)C1CCOC1` (centres undefined), the inhibition is 83% (active).

Regarding `COCCNc1ncnc2c1c(-c1ccccc1)cn2-c1ccc(C)cc1`, the inhibition is 100% (active).

Regarding `COc1ccc(Nc2ccc(Nc3ccc([N+](=O)[O-])cc3[N+](=O)[O-])cc2)cc1`, the inhibition was 94.7% (active).

For `CN1CCN(C2Cc3ccccc3Sc3ccc(Cl)cc32)CC1` (centres undefined), the inhibition is 39.5%.

With `CCCCCCCC1C(C#N)=C(N)SC(N)=C1C#N`, the inhibition is 93.5% (active).

Turning to `CCOC(=O)C1(CCc2ccccc2)CCCN(Cc2cccn2-c2ncccn2)C1` (centres undefined), the inhibition was 13%.

On to `Fc1ccc(-c2c[nH]c(=S)[nH]2)cc1`, for which the inhibition is 90.2% (active).

Take `O=c1c(Cl)c(Cl)cnn1Cc1cc(-c2cccs2)on1`: the inhibition was 99.8% (active).

With `c1csc(-c2nnc(CON=C3c4ccccc4-c4ccccc43)o2)c1`, the inhibition was 26.7%.

For `CC(=O)CSc1nc2sc(C)c(C)c2c(=O)n1C1CCCCC1`, the inhibition is 12%.

As to `CCCc1ccc(-c2ccc(NC(=O)C3COCCO3)cc2)cc1` (centres undefined), the inhibition is 72.3% (active).

Regarding `CC(=O)N(C)c1ccc(NC(C)c2ccc(F)c(F)c2)cc1` (centres undefined), the inhibition is 20%.

On to `Brc1ccc2cc(Oc3ncccn3)ccc2c1`, for which the inhibition was 5.33%.

Regarding `O=C(Nc1ccc(SC2CCCC2)cc1)c1ccc(=O)[nH]c1`, the inhibition was 53.3% (active).

Turning to `O=C(NC1(c2ccccc2)CC1)c1cc(COc2cccc(C(F)(F)F)c2)on1`, the inhibition was 88.1% (active).

As for `COc1ccc(CN(C(=O)Nc2cccc(Cl)c2)C2CC2)cc1`, the inhibition is -5.25%.

In the case of `COc1cc(OC)cc(-c2cc3c(Nc4ccccn4)nccc3n2C)c1`, the inhibition is 57% (active).

With `CCOC(=O)C1CCN(C2CCN(c3nncc(-c4ccccc4)n3)CC2)CC1`, the inhibition was -15.5%.

In the case of `Cc1cc(=O)[nH]c(-n2nc(C3CC3)cc2NC(=O)C(C)(C)Oc2ccc(Cl)cc2)n1`, the inhibition was 98.2% (active).

For the compound `CN(Cc1ccoc1)C(=O)c1cn(Cc2cccc(C(F)(F)F)c2)nn1`, the inhibition was 14.9%.

For `CCOC(=O)c1nn(-c2ccc(OCC)cc2)c2nnc(Cc3cccnc3)c(=O)n12`, the inhibition is -11.2%.

With `O=C(Nc1ccsc1C(=O)O)c1ccc(Br)cc1`, the inhibition was 82.5% (active).

For `COc1cc(C)c2c(=O)cc(-c3ccccc3)oc2c1`, the inhibition is 47.7%.

As for `O=C1CSC2=NCN(c3ccc(I)cc3)CN12`, the inhibition was 63.4% (active).

On to `CC(C)CSc1n[nH]c(=S)s1`, for which the inhibition is 100% (active).

As to `C=C(C)Cn1c(SCCCC)nc2c1c(=O)[nH]c(=O)n2C`, the inhibition is -35.9%.

`CCc1ccc(NC(=O)CSc2nc(=O)n3ccccc3n2)cc1`: the inhibition is -1.93%.

Take `CC1=CCCC(C)(C)C1C=CC(C)=NNc1nc2ccccc2[nH]1` (centres undefined): the inhibition is 36.3%.

As for `O=S(=O)(NCCc1cccc(Cl)c1)N1CCCCCC1`, the inhibition is 21.7%.

`CC(C)CC(NC(=O)c1ccc(Cl)cc1Cl)C(=O)Nc1ncn[nH]1` (centres undefined): the inhibition is 3.98%.

Regarding `O=S(=O)(NCc1ccc(F)cc1)c1ccc2c(c1)CCCC2`, the inhibition is 89.6% (active).

Take `COc1ccc(C[C@H](N)C(=O)N[C@@H]2[C@@H](CO)OC(n3cnc4c(N(C)C)ncnc43)[C@@H]2O)cc1` (some centres undefined): the inhibition is 66.6% (active).

With `c1cc2c3c(cccc3c1)/C(=N/OCC1CO1)C2` (centres undefined), the inhibition was 101% (active).

`O=c1c(NCCc2ccccc2)nccn1-c1ccccc1`: the inhibition is 23.1%.

Turning to `O=C(O)c1ccc(OS(=O)(=O)c2ccc(Cl)c(Cl)c2)cc1`, the inhibition is 35.4%.

Consider `CC(C)NC(=S)NN=Cc1cccs1`, for which the inhibition was 100% (active).

Take `CCC(C)(C)NC(=O)c1ccc2c(c1)S(=O)(=O)c1ccccc1C2=O`: the inhibition was 14.8%.

For the compound `Clc1ccccc1-c1nc2c(NCCc3ccccc3)nccc2[nH]1`, the inhibition is 60.4% (active).

For the compound `CC(C)c1cc(-n2ccnc2)n2ncc(-c3ccccc3)c2n1`, the inhibition result was “inactive”.

As to `O=C(Nc1ccc(Cl)c(Cl)c1)Nc1cc(C(F)(F)F)c[nH]c1=O`, the inhibition is 9.25%.

Regarding `Cc1ccccc1C1CCCN(Cc2nc(CC3CC3)no2)C1` (centres undefined), the inhibition is 17%.

In the case of `O=C1C(=Cc2ccc(N3CCCCC3)cc2)COc2ccccc21`, the inhibition is 53% (active).

In the case of `C=CCn1c(=S)[nH]c2sc3c(c2c1=O)CCC(C)C3` (centres undefined), the inhibition is 8.34%.

With `Cc1ccc(C2=NNC(=NCc3ccc4c(c3)OCO4)SC2)s1`, the inhibition is 18.8%.

Turning to `C=CCC(=O)N1CCC(C(=O)Nc2ccc(-c3cccc(C)c3)cc2)CC1`, the inhibition is 91.9% (active).

For the compound `Cc1csc2cc(C(=O)NC3CC(C)CC(C)(C)C3)cnc12` (centres undefined), the inhibition is 41%.

As for `N#CCc1ccc(Oc2ccc(C(=O)O)cc2)cc1`, the inhibition is 34.3%.

Consider `O=C(O)c1cc([N+](=O)[O-])ccc1NCCCc1ccccc1`, for which the inhibition is -0.63%.

Regarding `Cc1ccc2c(Cl)cc(Cl)c(O)c2n1`, the inhibition is 47.9%.

Consider `CCOc1ccc2ccccc2c1C(=O)Nc1cc(C)nn1-c1nc(C)cc(=O)[nH]1`, for which the inhibition was 101% (active).

`CSc1ccccc1NS(=O)(=O)c1ccc2ccccc2c1`: the inhibition was 11.2%.

Regarding `CC(=NNC(=S)NC(C)C)c1ccc2c(c1)Nc1ccccc1S2`, the inhibition was 20.4%.

Take `CCC(=O)c1cccc(-c2ccc(NC(C)=O)cc2)c1`: the inhibition is 78.7% (active).

As to `COC(=O)C(C)Sc1ncnc2c1nnn2-c1ccc(F)cc1` (centres undefined), the inhibition is 76.7% (active).

As to `CCCCCNC(=O)c1sc2[nH]c(=S)[nH]c(=O)c2c1C`, the inhibition is 36.1%.

`O=C(OCC(=O)N1CCCC1)c1ccc([N+](=O)[O-])o1`: the inhibition was 39%.

For `Clc1ccc(C(Cn2ccnc2)OCc2c(Cl)cccc2Cl)c(Cl)c1` (centres undefined), the inhibition was -47.1%.

`Cc1cn2nc(NC3CCCCCCC3)sc2n1`: the inhibition is -9.07%.

`Cc1ccc(S(=O)(=O)Nc2ccc(Cl)c(C#N)c2)cc1`: the inhibition was -29.9%.

As to `Cn1cnc([N+](=O)[O-])c1Sc1ncnc2nc[nH]c12`, the inhibition was 56.7% (active).

For `COc1ccc(-c2ccc(C(=O)N3CCCC(c4ccccc4)CC3)cn2)cc1` (centres undefined), the inhibition was 36.2%.
